According to the supplement of paper PMC3334620:
Whole data set: some 33,000 sequences, median “E-score (-0.5 to 0.5)” near -0.0034, cut for the highest 2% near 0.25. The sample as a whole holds a higher share of the highest values than the screen did.

Target: T1, Yap3 (UniProt P38749)
T1 sequence: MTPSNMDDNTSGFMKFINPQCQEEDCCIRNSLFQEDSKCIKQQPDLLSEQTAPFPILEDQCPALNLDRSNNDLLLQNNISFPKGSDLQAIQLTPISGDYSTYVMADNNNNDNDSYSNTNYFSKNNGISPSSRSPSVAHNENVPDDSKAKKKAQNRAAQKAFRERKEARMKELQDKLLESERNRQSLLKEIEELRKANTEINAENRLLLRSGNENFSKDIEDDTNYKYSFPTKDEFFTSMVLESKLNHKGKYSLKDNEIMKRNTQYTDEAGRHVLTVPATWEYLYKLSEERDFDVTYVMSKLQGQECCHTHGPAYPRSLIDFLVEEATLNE
Experiment: PBM E-score (8-mer binding enrichment) (E-score (-0.5 to 0.5)); higher = stronger / more preferred TF binding
Conditions: protein concentration: 100 nM; construct: GST-full length
Method: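 Universal 'all 10-mer' protein binding microarrays (Agilent AMADID 015681) probed with GST-tagged S. cerevisiae TFs (full-length or DBD) made by in vitro transcription/translation (PURExpress), about 100-200 nM. Bound TF was detected with fluorescent anti-GST. Each ungapped 8-mer (which stands for itself and its reverse complement) is scored by the PBM enrichment score (E-score), a modified Wilcoxon-Mann-Whitney statistic from -0.5 to +0.5, computed with the Universal PBM Analysis Suite. Scale: above 0.35 generally sequence-specific binding.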

Sequence	PBM E-score
ATTACGCG	0.311
GTACGTCA	0.267
ATAAATTC	0.153
AATATAAA	0.282
CGCCACCA	-0.25
CTAGTCAA	-0.0259
TATGATAA	0.228
ATTAGTCG	0.12
CTTATATA	0.315
GTGGTAAA	-0.0974
CAGCGAAG	-0.16
AATGATTC	0.115
TCAGCGCA	-0.216
ACTCACCA	-0.0571
GGAATTAC	0.235
GGACGTAA	-0.0155
AAATGTGC	0.197
CTATTAAA	0.135
GACAAGTA	-0.00588
ATAATTAT	0.302
CGTAGATA	0.0847
AAGATAAC	0.111
GTTACAAA	0.225
CGACCAAA	0.174
ATTCTGGA	0.132
GTACGAAA	0.173

Sequence	PBM E-score
CGATATTC	0.0953
AACGCGCG	0.265
AACGCGAA	0.298
AACGGATG	-0.101
CCTACTAC	-0.17
ACGCGAAT	0.106
AATTAGAA	0.0871
ACTTTGTA	0.0238
ATAATACC	0.226
GCTCACAA	0.0362
GGGTAGCA	-0.108
AAAATGAC	0.13
ACAAGCGC	0.0537
CCAAAGAA	0.124
CCGCCACC	-0.155
AATGCACG	-0.00779
ATCTCTCA	0.15
CATAGAAA	0.268
ATAATACA	0.357
GAAATATA	0.248
AATTATCC	0.133
ATCGGGCG	-0.21
ATTACGGA	0.295
CATAACAA	0.18
ACTTATTC	0.162
AACTGATT	-0.0243

Sequence	PBM E-score
GAGGGGCC	-0.323
AGCCAGGA	-0.0633
GGTTATTA	0.158
AAAATGAA	0.208
AGATAGGC	-0.0411
GACGCTGC	-0.0366
GTATCTGA	0.133
AATTAATG	0.29
ATTATGAA	0.261
ATTTTATA	0.331
AACCAGGC	-0.00725
TCATGGGA	0.00531
GAGGACGC	-0.1
CTTTTGTC	0.0462
GTTACGTA	0.182
GTAATTCA	0.177
CCAAATTA	0.192
ACTATAAA	0.237
AATAAAAT	0.239
AATCGAAA	0.0602
AGTCGACA	0.0995
ATATCTCA	0.268
CATGTAAC	0.0356
ATGACGTA	0.277
GGTTTTCA	0.0332
AGTATAAG	0.193

Sequence	PBM E-score
CCGCAAAA	0.076
TCATTCGA	0.195
AGATTACG	0.213
GGTTACGA	0.06
ATAAATCA	0.207
TATATACA	0.226
ATTACGTC	0.33
CACATAAG	0.053
ATCAGCTC	0.00619
GAACCCAC	0.028
GCAGATCC	0.0102
ATGCATTC	0.0938
ATGCATTA	0.333
AAACGGGA	0.12
AGAATAAT	0.24
TATATATA	0.304
GGATAACA	0.116
CGTATTAC	0.231
GTCCGTTA	0.107
GTCCCTTA	0.179
TTACGGAA	0.266
AGATGATA	0.08
CGCTAATA	0.0177
CATTATTC	0.185
CGTGAGTA	-0.0244
CGACCCAC	-0.219

Sequence	PBM E-score
AAACGGTA	0.301
ACCTCTGG	-0.158
GCTACTAC	0.255
ATTATATA	0.3
CGATTAGC	-0.102
AATTATAG	0.234
ATTCGTTC	0.27
ATCATATC	0.193
AAGCATTA	0.106
AATTAATC	0.0963
ATTGAGCA	0.105
AGTATATA	0.364
ACACGTAA	0.217
CATTACTA	0.292
CAAATAAG	-0.0581
AACAATTC	0.106
GTAATAAC	0.188
AAGTGGAC	-0.033
ATGCGAAA	0.13
ATATATAC	0.299
ATTCGTAA	0.292
ATAATCTA	0.229
ACATGTAT	0.262
ATTTAACA	0.195
ACAAAACG	0.173
AATTTAGT	0.21

Sequence	PBM E-score
GTATATTA	0.211
ATTAGTGG	0.243
CTACAAAA	0.0817
CATAATGA	0.118
CACCCGAA	0.0804
AATTACCA	0.256
ACTAATAC	0.288
GTTCATAA	0.0365
ATAATAGG	0.157
CACTATAA	-0.00697
GAAGCTAA	-0.136
GAGTCATC	-0.00184
ACCAGGTC	-0.0571
CGAGAGTA	0.0233
AGTCACGG	0.00648
GACAAAAA	0.315
TATAGATA	0.0759
ATCGCACC	-0.106
AGTTTGCC	0.175
CTGATTAA	0.203
ATTTTACG	0.309
TTATGAAA	0.204
CGGCGATC	-0.086
AACAGAAA	0.157
GAAATAAA	0.14
AGAATTTG	0.107

Sequence	PBM E-score
CTTAGTCA	0.373
CTTCGTTC	0.0138
ATTAGTCC	0.207
CCATCTTA	0.00932
CTTTAGTA	0.0328
ATATGGAG	0.264
CTATATAC	0.367
AAAGGGCG	-0.0936
ATTAAACG	0.215
CTCCAACA	0.141
AGTGCATA	-0.0677
ATTTTCCC	0.0787
AGGGGTTG	-0.134
ATACGTAT	0.296
CCGCTCGC	-0.178
ACCAGGAG	-0.207
CATAAGAG	-0.071
ATTAAATA	0.268
CCACTTAA	-0.071
GTGTATTA	0.338
